D1 antag: blocks dopamine activation of the human D1 receptor. P21728. HEK293 TREx D1 cells, calcium flux, dopamine EC80; hits give low values. activity change, negative = inhibition, % at 10 µM. 360,000 compounds, 3.2% hits. AID 504652; in the data active = activity change below about -30%
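HEK293 T-REx cells expressing inducible, force-coupled D1 receptor; no-wash Ca dye, 30–90 min RT. Cmpd → 180 s read at 1 Hz → EC80 DA → 180 s read.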
TRHR enhancer: allosteric enhancers of human TRH receptor; TRHR cells, fluo-8 calcium fluorescence, EC20 TRH enhancement; P34981; enhancement, % at 2 µM; AID 493056; 360,000 compounds, 0.66% hits; in the data active = enhancement above about 30%
Target sequence (P34981 whole entry, looked up): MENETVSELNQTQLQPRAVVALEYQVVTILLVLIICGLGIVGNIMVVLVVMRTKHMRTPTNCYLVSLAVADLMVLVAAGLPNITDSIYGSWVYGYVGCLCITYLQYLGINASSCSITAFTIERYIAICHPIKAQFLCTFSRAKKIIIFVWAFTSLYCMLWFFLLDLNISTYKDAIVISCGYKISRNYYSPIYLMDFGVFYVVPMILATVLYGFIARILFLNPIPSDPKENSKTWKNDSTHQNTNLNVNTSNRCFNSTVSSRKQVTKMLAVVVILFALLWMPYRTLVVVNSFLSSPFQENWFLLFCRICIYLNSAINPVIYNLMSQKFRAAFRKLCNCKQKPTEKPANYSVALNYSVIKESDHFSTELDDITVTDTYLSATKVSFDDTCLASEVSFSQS
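Enhancer read-out: after compound pinning and an initial kinetic agonist-mode read, an EC20 of TRH (10 nM final) was injected and fluo-8 calcium signal (Ex 480/Em 530) followed at 1 s/cycle for 100 cycles in TRHR-expressing cells.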
D1 potentiator: enhances dopamine response at the human D1 receptor; 360,000 compounds, 0.036% hits; potentiation, % at 10 µM; P21728; AID 504651; HEK293 TREx D1 cells, calcium flux, dopamine EC20 potentiation; in the data active = potentiation above about 30%
LDHA inh: inhibitors of human lactate dehydrogenase A; P00338; purified LDHA, NADH/diaphorase-resazurin fluorescence; hits give low values; activity change, % (values are at about 110 or 230 µM); 480,000 compounds, 0.15% hits; AID 1347041; in the data active = activity change below about -30%
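Enzyme activity of human lactate dehydrogenase 5 (2 nM; 0.06 mM NADH, 0.2 mM pyruvate, 5 min, RT) is measured via a resazurin/diaphorase fluorescence readout of residual NADH.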
TRHR agonist: TRH receptor (human) agonism | TRHR cells, calcium flux fluo-8, FDSS agonist mode | P34981 | activation, % at 2 µM | 360,000 compounds, 0.18% hits
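TRHR-expressing cells loaded with fluo-8 calcium dye; 23 nL library compound pin-transferred, kinetic FDSS fluorescence (Ex 480/Em 530) recorded about 180 s for agonist-induced calcium release, before a 10 nM TRH EC20 addition for potentiator mode.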
D1 agonist: human D1 receptor agonism; AID 504660; 360,000 compounds, 1% hits; HEK293 T-REx D1 cells, calcium flux, agonist mode; P21728; activation, % at 2 µM
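Inducible HEK293 T-REx D1 cells, force-coupled to calcium signalling, were plated at 4000 cells/well with tetracycline and held overnight at 30 C. After no-wash calcium dye loading, compound-evoked calcium rise over 180 s flagged agonists.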
Large screens that a line does not name were inactive. Rows were chosen to be rich in hits. Some 3.6% of all compounds tested hit in one or more screens of this group. Cut-off read from the data, not from the text of the source, unless noted: active = activation above about 30%; inactive = the rest.

COc1cc(NC(=O)c2ccc3c(c2)NC(=O)CS3)cc(OC)c1OC	none (no result: D1 antag, TRHR enhancer, D1 potentiator, TRHR agonist, D1 agonist)
CCC(=O)N1CCN(c2ccc(NC(=O)COc3ccccc3Cl)cc2)CC1	none
COc1cccc(-c2nc3ccc(O)cc3c(=O)o2)c1	TRHR enhancer 36
Cc1c(C)n(Cc2ccc(F)cc2)c2ccc(C(=O)NCCCN3CCOCC3)cc12	D1 antag -37
Fc1ccccc1Cc1noc(CN2CCN(C/C=C/c3ccccc3)CC2)n1	D1 antag -53
O=C(O)COc1ccccc1/C=N/NC(=O)CNC(=O)c1ccco1	D1 antag -58
CS(=O)(=O)N(CC(=O)NCCc1ccccc1)C1CCCCC1	TRHR enhancer 40 (no result: D1 antag)
O=C(CCC(=O)NNC(=O)COc1ccc(Br)cc1)NCc1ccccc1	D1 antag -34
CC(C)NC(=O)C1CCN(C(=O)c2ccc3ccccc3n2)CC1	none (no result: D1 antag, TRHR enhancer, D1 potentiator, TRHR agonist, D1 agonist)
Cc1noc(CSc2nc(C3CC3)nc3ccccc23)n1	none (no result: D1 antag, TRHR enhancer, D1 potentiator, TRHR agonist, D1 agonist)
CCNC(=O)NC(=O)C(C)N(C)CCC(=O)NC (stereo not given)	none (no result: D1 antag, TRHR enhancer, D1 potentiator, TRHR agonist, D1 agonist)
C[n+]1ccc(/C=C/c2c[nH]c3ccc(F)cc23)cc1	D1 agonist 56
CC(C)NC(=S)NC(=O)/C=C/c1ccc(F)cc1	D1 antag -81
Cc1ccccc1NC(=O)Cn1c([N+](=O)[O-])cnc1C	D1 antag -47
O=C(CCC1N=C2c3ccccc3N=C(SCC(=O)Nc3ccccc3F)N2C1=O)NCc1cccs1 (stereo not given)	D1 antag -38
COc1ccc(NC(=O)c2cc3c(s2)-c2c(C)cccc2OC3)cc1Cl	TRHR enhancer 50
O=C(OCCOc1ccc(F)cc1)c1ccc(S(=O)(=O)N2CCCC2)cc1	none
CS(=O)(=O)c1sc(C#N)c2c1C(=O)CC(c1ccccc1)C2 (stereo not given)	D1 antag -72
Cc1ccc(-c2ccc(/C=C(\C#N)C(=O)Nc3cc(C)nn3-c3ccccc3)o2)cc1	D1 agonist 61 (no result: LDHA inh)
CC(=O)n1c(C=Nc2ccc(Cl)cc2)c(O)c2ccccc21	D1 agonist 39
COc1cc(C(=O)NCc2coc(-c3cccs3)n2)cc(OC)c1Br	none (no result: D1 antag, TRHR enhancer, D1 potentiator, TRHR agonist, D1 agonist)
C=CCn1c(N2CCN(Cc3ccc(Cl)c(Cl)c3)CC2)nc2c1c(=O)[nH]c(=O)n2C	none (no result: D1 antag, TRHR enhancer, D1 potentiator, TRHR agonist, D1 agonist)
CN1C2CCC1CC(NC(=O)c1ccc(Cl)cc1)C2 (stereo not given)	D1 antag -32.0
COc1ccc(C(=O)/C=C/c2ccc(C)cc2)c(O)c1	none (no result: D1 antag, TRHR enhancer, D1 potentiator, TRHR agonist, D1 agonist)
Cn1c(=O)n(C)c2cc(N3CCOCC3)c(NC(=O)c3ccc(F)cc3)cc21	TRHR enhancer 32
CC(C)(C)NC(=O)CC1(C(=O)NCC2(c3ccccc3)CC2)CCCC1	none (no result: D1 antag, TRHR enhancer, D1 potentiator, TRHR agonist, D1 agonist)
O=C(NC1CCCC1)c1cc2c(F)cccc2s1	LDHA inh -30 (no result: D1 antag, TRHR enhancer, D1 potentiator, TRHR agonist, D1 agonist)
Cc1cc(NC(=O)c2ccc(Cl)cc2)cc(C)c1OCC(=O)N1CCOCC1	none
COc1cc(OC)c2c(C)cc(=O)oc2c1C(CCN1CCOCC1)c1ccc2c(c1)OCO2 (stereo not given)	D1 antag -68
Cc1nn(CN2CCN(S(=O)(=O)c3c(Cl)cccc3Cl)CC2)c(=O)c2ccccc12	none (no result: D1 antag, TRHR enhancer, D1 potentiator, TRHR agonist, D1 agonist)
Cc1ccc2nc(C)c(C(=O)N3CCC(C)CC3)cc2c1	none (no result: D1 antag, TRHR enhancer, D1 potentiator, TRHR agonist, D1 agonist)
Cc1ccc(C)c(OCCSc2nc3ccccc3n2CC(=O)N2CCOCC2)c1	none
COc1ccccc1-c1coc2cc(OCC(=O)OCCC(C)C)ccc2c1=O	none (no result: D1 antag, TRHR enhancer, D1 potentiator, TRHR agonist, D1 agonist)
Nc1sc2c(c1C(=O)c1ccccc1)CCCC2	D1 antag -66
CC1=CC(=O)C=C(C)C1=NOS(=O)(=O)c1ccccc1	none
Cc1cccc(S(=O)(=O)Nc2cccc3c2C(=O)c2ccccc2-3)c1	D1 agonist 50
CC(C)c1ccccc1NC(=O)COC(=O)COc1ccccc1[N+](=O)[O-]	none
C=CCc1ccccc1OCC(O)CN1CCN(c2ccccc2F)CC1 (stereo not given)	D1 antag -61
CN1CCN(S(=O)(=O)c2ccc(NC(=S)NC(=O)c3ccc(Cl)cc3)cc2)CC1	D1 antag -57, D1 agonist 30
CCCNc1nc(C)cc(-c2cc(C(=O)NCc3ccccc3)on2)n1	D1 antag -30
Cc1cc2c(c(=O)o1)C(Cc1ccccc1)C(C#N)=C(N)O2 (stereo not given)	D1 antag -56
COc1nccnc1NS(=O)(=O)c1ccc(NC(=S)NC(=O)/C=C/c2ccc(F)cc2)cc1	D1 antag -38
CCN(CC)CCN(C(=O)c1ccco1)c1nc2c(C)c(C)ccc2s1	TRHR enhancer 38
CCOC(=O)c1c(C)[nH]c(C(=O)CN(C)CC(=O)Nc2ccccc2Cl)c1C	D1 antag -41.0
CONC(=O)c1ccc(NC(=O)c2cccs2)cc1	none (no result: D1 antag, TRHR enhancer, D1 potentiator, TRHR agonist, D1 agonist)
N=C1SC(c2ccccc2)C(=O)N1c1ncc(Cc2ccccc2Cl)s1 (stereo not given)	D1 antag -43
CCC(CC)c1nnc(NC(=O)c2cccc(S(=O)(=O)N3CCc4ccccc43)c2)s1	none
COc1ccc(C(=O)c2sc(Nc3ccccc3)nc2N)cc1OC	TRHR enhancer 33
O=C(N/N=C/c1cccs1)c1ccc(NC(=O)c2ccccc2Cl)cc1	D1 antag -53
Cc1ccc(C(=O)N/C(=C\c2cccc([N+](=O)[O-])c2)C(=O)OCN2C(=O)c3ccccc3C2=O)cc1	D1 antag -48
O=C(NCc1ccc(F)cc1)c1cccc2c1C(=O)c1ccc(N3CCC(Cc4ccccc4)CC3)cc1S2(=O)=O	none (no result: D1 antag, TRHR enhancer, D1 potentiator, TRHR agonist, D1 agonist)
COc1ccc(C(=O)C2CCCN(Cc3c(F)ccc(F)c3F)C2)c(OC)c1 (stereo not given)	none
CCCCNC(=O)c1sc2ncccc2c1-n1cccc1	none
CSc1ccc(C(=O)C2CCCN(C(=O)c3ccc4c(c3)OCO4)C2)cc1 (stereo not given)	none
Cc1ccccc1CS(=O)(=O)CCC(=O)NCCCN1CCOCC1	D1 antag -44
O=C(Nc1ccc(F)cc1)Nc1nnc(-c2ccccc2)o1	none
Cc1onc(-c2ccccc2)c1C(=O)NNC(=S)NC(=O)/C=C/c1ccccc1	D1 agonist 34
CNC(=O)Cc1ccc(NC(=O)C2CCCC2)cc1	none (no result: D1 antag, TRHR enhancer, D1 potentiator, TRHR agonist, D1 agonist)
CCOC(=O)c1cnc2ccc(C(=O)OC)cc2c1Nc1ccc(OCC)cc1	none (no result: D1 antag, TRHR enhancer, D1 potentiator, TRHR agonist, D1 agonist)
Cc1ccc(C(=O)NC(=S)NNC(=O)COc2ccccc2C)cc1	D1 agonist 31
COc1ccc(OC)c(-c2csc(NC(=O)Cc3ccccc3F)n2)c1	TRHR enhancer 32
COc1cccc(C(=O)Nc2ccc3nc(SCC(=O)N(C)c4ccccc4)sc3c2)c1	none
O=C(CSc1nc2cc(Cl)ccc2o1)Nc1ccc(N2CCOCC2)cc1	none
COc1ccc(/C=C/C(=O)NC(=S)NNC(=O)c2c(-c3ccccc3)noc2C)cc1	none
c1cncc(-c2nc(NCCCn3ccnc3)c3ccccc3n2)c1	D1 antag -38.3
Cc1ccc(NC(=O)c2cc([N+](=O)[O-])ccc2N2CCOCC2)cc1S(=O)(=O)N(C)C	none
O=C(c1cccc(S(=O)(=O)N2CCCCC2)c1)N(CCc1ccccc1)Cc1ccccc1	none
